# Laboratory results from PubChem BioAssay (NCATS).
# Unmarked numbers belong to inactive results. Results filed as inconclusive are left out. Where a call stands in place of a potency, no number is given. Calls of active or inactive are those of the source. Unless noted, calls come from the whole dose curve; as a rule, active = well fitted curve in the direction sought with a large enough effect; inconclusive = small, poorly fitted or top-dose-only effect, or another doubt; inactive = no such curve, though single readings can be large; an effect the other way counts as inactive or inconclusive.
# Assays:
# [1] = AP1 Signaling Pathway (AID 357; active = well fitted curve in either direction with a large enough effect, not every such curve was filed as active;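 note: ME-180 reporter cells stimulated with EGF at its EC50 level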); settings: ME-180 AP-1-bla reporter, EGF-induced, beta-lactamase ratio, 5 h; at 7.69 µM (top of the series) unless noted
# Summary of the method: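 AP-1-bla ME-180 cells, Opti-MEM + 0.5% dialyzed FBS, plated overnight 37 °C. Cpd titration + EC50 EGF, 5 h 37 °C. CCF4 2.5 h RT; ex 405, em 460/530 ratio → %activity, AC50.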
# [2] = target: 3',5'-cyclic-AMP phosphodiesterase 4B (Homo sapiens) (UniProt Q07343); assay: qHTS Assay for Inhibitors of PDE-IV (AID 607; active = well fitted activation curve with a large enough effect in the main read-out, with a control signal flat, not every such curve was filed as active)
# Summary of the method: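 The readout is membrane depolarisation from a cAMP-sensing CNG channel, detected with a potential dye at ex 535/em 590. Cells were HEK293-derived (endogenous PDE-IV) at 1000 cells/well, titrated up to 22.9 uM final.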
# [3] = target: Cytochrome P450 3A4 (Homo sapiens) (UniProt P08684); assay: qHTS Assay for Inhibitors and Substrates of Cytochrome P450 3A4 (AID 884); note: nearly all actives have a fitted effect of over 50% in size; note: potency is the fitted concentration of half-maximal effect
# Summary of the method: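 20 nM human CYP3A4 with 25 uM Luciferin-PPXE (at KM) in 200 mM KPO4, preincubated 10 min with compound; NADPH regeneration started a 60 min RT reaction. Luciferin detected by luminescence, normalized to 57 uM ketoconazole as full inhibition.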
# [4] = target: Dual specificity protein kinase CLK4 (Homo sapiens) (UniProt Q9HAZ1); assay: qHTS Assay for Inhibitors of CDC-like Kinase 4 (Kinase-Glo Assay) (AID 1770); note: nearly all actives have a fitted effect of over 65% in size; note: potency is the fitted concentration of half-maximal effect
# Summary of the method: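 Inhibition was judged from remaining ATP, measured by Ultra-Glo luciferase bioluminescence after Clk4 (25 nM) had acted on RS peptide at 1 uM ATP for 4.5 hours, room temperature.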
# [5] = target: Dual specificity protein kinase CLK4 (Homo sapiens) (UniProt Q9HAZ1); assay: qHTS Assay for Inhibitors of CDC-like Kinase 4 (ADP-FP Assay) (AID 1795); note: nearly all actives have a fitted effect of over 60% in size; note: potency is the fitted concentration of half-maximal effect;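 for activity change, negative = inhibition: recombinant human CLK4 phosphorylating RS repeat peptide at 1 µM ATP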
# Summary of the method: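 Inhibition of ADP formation by 6.25 nM Clk4 is measured using 1 uM ATP and 100 uM RS repeat peptide over one hour. Produced ADP displaces a fluorescent tracer from antibody, lowering polarization.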
# [6] = target: Cytochrome P450 3A4 (Homo sapiens) (UniProt P08684); assay: qHTS Assay for Activators of Cytochrome P450 3A4 (AID 885); note: nearly all actives have a fitted effect of over 65% in size
# Summary of the method: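 Steps: enzyme/substrate mix dispensed; compound added, 10 min RT; NADPH regeneration solution added, 60 min RT; luciferin detection buffer stops reaction; 20 min later luminescence measured.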
# [7] = target: Dual specificity protein kinase CLK4 (Homo sapiens) (UniProt Q9HAZ1); assay: qHTS Assay for Inhibitors of CDC-like Kinase 4 (ADP-Glo Assay) (AID 1771); note: nearly all actives have a fitted effect of over 70% in size; note: potency is the fitted concentration of half-maximal effect
# Summary of the method: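 Kinase reaction: Clk4 at 25 nM, RS repeat peptide substrate at 100 uM, ATP at 1 uM, 1 hr, room temperature. Product ADP detected as luciferase signal via ADP-Glo.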
# [8] = target: Cytochrome P450 2C19 (Homo sapiens) (UniProt P33261); assay: qHTS Assay for Inhibitors and Substrates of Cytochrome P450 2C19 (AID 899); note: potency is the fitted concentration of half-maximal effect; nearly all actives have a fitted effect of over 60% in size
# Summary of the method: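 Human CYP2C19 (5nM) with Luciferin-H EGE at 10uM (its KM) in 50mM KPO4 was preincubated with compound for 10 min at 37C. NADPH regeneration started a 60 min 37C reaction. Luciferin was read by luminescence, normalized to 57uM ketoconazole.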
# [9] = HepG2 viability counterscreen (readout 1: protease activity) against the NCATS DSHEA and TCM libraries (AID 1794841);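 note: cells exposed to compounds for about 24 h before the protease read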
# Summary of the method: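 Cytotoxicity was assessed in HepG2 cells plated at 1,000 cells/well and exposed for about 24 hours to a concentration series. Protease activity and ATP content were measured sequentially in each well.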
# [10] = target: Cytochrome P450 2C9 (Homo sapiens) (UniProt P11712); assay: qHTS for inhibitors of CYP2C9 against the NCATS DSHEA and TCM libraries (AID 1919973);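 note: luminogenic pro-luciferin CYP2C9 substrate turned into luciferin with NADPH regeneration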
# Summary of the method: (§1)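 Light output from converted D-luciferin reports remaining CYP activity. Compounds preincubate with enzyme and substrate for 15 min; NADPH regeneration (1x final) runs the reaction for 30-45 min.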
# [11] = target: Cytochrome P450 2C19 (Homo sapiens) (UniProt P33261); assay: qHTS for inhibitors of CYP2C19 against the NCATS DSHEA and TCM libraries (AID 1919974);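 note: luminescence from luciferin released by CYP2C19 oxidation of a pro-luciferin substrate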
# Summary of the method: as §1
# [12] = qHTS Assay for Identification of Small Molecule Agonists for Hypoxia Response Element Signaling Pathway (AID 914; active = well fitted activation curve with a large enough effect in the signal ratio, with a control signal flat, not every such curve was filed as active; the % refers to the signal ratio; note: potency is the fitted concentration of half-maximal effect); settings: ME-180 (cervical carcinoma) HRE-bla reporter, beta-lactamase ratio, CoCl2, 17 h; activation: active compounds read high
# Summary of the method: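 A beta-lactamase reporter under hypoxia response element control in ME-180 cells served as the system. Compound titrations plus EC50 CoCl2 ran 17 h at 37 degrees Celsius; AC50 values were fitted from %Activity.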
# [13] = Dual reporter qHTS for antagonist of Pregnane X Receptor (hPXR) against the NCATS DSHEA and TCM libraries: Fluorescence Readout (AID 1920061)
# Summary of the method: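 HepG2 hPXR-Luc, 2000 cells/well, charcoal-stripped FBS medium; 5 h attach; RIF 2 uM final; 24 h 37C/5% CO2; CellTiter-Fluor 1 h, fluor 405/540; ONE-Glo 30 min RT, lum.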
# Sequence of Cytochrome P450 2C19 (Homo sapiens) (P33261 whole entry, looked up): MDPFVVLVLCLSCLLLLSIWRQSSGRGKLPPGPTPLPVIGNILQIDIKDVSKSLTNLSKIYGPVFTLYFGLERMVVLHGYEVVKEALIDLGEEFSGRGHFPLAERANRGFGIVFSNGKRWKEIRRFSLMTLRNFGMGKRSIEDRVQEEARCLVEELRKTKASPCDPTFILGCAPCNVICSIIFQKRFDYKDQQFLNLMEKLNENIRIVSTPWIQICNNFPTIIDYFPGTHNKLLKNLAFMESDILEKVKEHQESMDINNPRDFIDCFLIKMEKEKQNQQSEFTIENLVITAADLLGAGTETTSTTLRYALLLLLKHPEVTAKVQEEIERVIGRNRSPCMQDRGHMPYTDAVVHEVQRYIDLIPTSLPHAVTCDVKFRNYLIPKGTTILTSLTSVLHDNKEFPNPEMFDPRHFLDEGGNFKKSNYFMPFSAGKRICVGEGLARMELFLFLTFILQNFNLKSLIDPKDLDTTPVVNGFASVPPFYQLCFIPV
# Sequence of 3',5'-cyclic-AMP phosphodiesterase 4B (Homo sapiens) (Q07343 whole entry, looked up): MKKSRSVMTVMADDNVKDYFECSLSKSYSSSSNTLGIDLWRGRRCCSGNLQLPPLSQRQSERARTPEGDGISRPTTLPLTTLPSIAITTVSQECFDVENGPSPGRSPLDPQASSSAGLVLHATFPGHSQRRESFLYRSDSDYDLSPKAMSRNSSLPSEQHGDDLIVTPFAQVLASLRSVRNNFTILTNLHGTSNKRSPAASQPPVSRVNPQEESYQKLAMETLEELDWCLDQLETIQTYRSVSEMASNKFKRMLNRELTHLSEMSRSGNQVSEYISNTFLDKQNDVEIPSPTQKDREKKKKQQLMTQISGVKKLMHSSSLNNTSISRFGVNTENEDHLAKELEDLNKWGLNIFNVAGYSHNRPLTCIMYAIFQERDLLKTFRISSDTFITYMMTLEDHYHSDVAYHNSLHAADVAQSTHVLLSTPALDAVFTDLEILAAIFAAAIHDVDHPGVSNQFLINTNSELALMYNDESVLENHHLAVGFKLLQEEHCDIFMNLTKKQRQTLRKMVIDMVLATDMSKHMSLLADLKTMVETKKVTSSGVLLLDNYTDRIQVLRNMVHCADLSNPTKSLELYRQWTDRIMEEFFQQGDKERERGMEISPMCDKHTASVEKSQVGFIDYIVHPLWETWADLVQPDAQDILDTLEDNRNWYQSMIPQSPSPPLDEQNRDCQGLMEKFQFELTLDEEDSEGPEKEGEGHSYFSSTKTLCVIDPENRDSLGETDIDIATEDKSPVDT
# Sequence of Cytochrome P450 3A4 (Homo sapiens) (P08684 whole entry, looked up): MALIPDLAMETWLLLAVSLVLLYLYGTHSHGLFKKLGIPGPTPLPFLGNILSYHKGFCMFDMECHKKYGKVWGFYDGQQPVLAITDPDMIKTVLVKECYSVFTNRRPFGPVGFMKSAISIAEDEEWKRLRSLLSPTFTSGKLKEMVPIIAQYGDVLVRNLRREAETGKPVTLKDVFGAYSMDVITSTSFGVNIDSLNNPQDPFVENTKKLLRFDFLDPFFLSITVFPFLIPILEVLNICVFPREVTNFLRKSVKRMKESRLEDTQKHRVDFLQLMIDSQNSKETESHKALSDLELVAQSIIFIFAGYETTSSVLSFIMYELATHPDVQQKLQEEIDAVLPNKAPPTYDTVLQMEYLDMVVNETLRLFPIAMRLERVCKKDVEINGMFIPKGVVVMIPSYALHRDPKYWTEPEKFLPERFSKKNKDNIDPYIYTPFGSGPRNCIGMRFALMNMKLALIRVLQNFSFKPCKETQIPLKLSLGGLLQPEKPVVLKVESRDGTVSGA
# Sequence of Dual specificity protein kinase CLK4 (Homo sapiens) (Q9HAZ1 whole entry, looked up): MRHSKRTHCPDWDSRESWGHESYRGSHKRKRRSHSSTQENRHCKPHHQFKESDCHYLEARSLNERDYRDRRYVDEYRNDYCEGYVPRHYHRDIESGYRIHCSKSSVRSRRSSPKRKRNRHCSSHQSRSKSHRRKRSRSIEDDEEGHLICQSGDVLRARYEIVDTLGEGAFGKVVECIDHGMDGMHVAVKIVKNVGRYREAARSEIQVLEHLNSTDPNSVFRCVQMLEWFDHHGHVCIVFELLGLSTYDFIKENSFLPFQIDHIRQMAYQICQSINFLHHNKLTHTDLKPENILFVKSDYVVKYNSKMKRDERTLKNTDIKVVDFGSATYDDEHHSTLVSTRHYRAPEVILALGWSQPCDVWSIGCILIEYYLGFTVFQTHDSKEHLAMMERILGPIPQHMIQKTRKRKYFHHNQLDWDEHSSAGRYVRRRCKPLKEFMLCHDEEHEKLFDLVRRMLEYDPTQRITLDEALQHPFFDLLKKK
# Sequence of Cytochrome P450 2C9 (Homo sapiens) (P11712 whole entry, looked up): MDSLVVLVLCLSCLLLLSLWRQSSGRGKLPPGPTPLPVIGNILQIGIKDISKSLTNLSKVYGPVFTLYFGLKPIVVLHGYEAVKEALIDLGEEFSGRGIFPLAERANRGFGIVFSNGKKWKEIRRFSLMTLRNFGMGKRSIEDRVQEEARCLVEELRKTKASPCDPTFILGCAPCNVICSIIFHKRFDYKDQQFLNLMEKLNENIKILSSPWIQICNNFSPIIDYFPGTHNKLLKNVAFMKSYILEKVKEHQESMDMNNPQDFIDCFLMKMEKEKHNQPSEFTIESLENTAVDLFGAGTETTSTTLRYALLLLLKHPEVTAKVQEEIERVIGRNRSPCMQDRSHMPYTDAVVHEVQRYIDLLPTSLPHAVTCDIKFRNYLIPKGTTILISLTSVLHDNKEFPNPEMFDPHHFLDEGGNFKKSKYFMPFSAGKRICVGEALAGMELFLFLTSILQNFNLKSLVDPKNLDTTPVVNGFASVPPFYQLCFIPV
compound,measurement,setting,value
Cn1c(=O)c(-c2ccccc2)nc2cnc(N3CCOCC3)nc21,"activity change, negative = inhibition",[1],-2.38%
same,Potency,[2],inactive
same,Potency,[3],inactive
same,Potency,[4],inactive
same,Potency,[5],inactive
Cc1noc(C)c1-c1nc(N2CCN(C)CC2)c2ccccc2n1,"activity change, negative = inhibition",[1],28.9%
same,Potency,[4],15.8 µM (active)
COCCn1c(=O)c(CCc2ccccc2)nc2cnc(N(C)C)nc21,"activity change, negative = inhibition",[1],-26.9%
same,outcome,[6],inactive
same,Potency,[4],inactive
same,Potency,[5],inactive
Cc1nc2cnc(Oc3cccc(Cl)c3)nc2n(Cc2ccc(F)cc2)c1=O,Potency,[2],inactive
same,Potency,[4],inactive
same,Potency,[7],inactive
COc1ccc2[nH]cc(CCNc3cc(-c4ccccc4OC)ncn3)c2c1,Potency,[2],inactive
same,Potency,[3],6.31 µM (active)
same,outcome,[6],inactive
same,Potency,[8],3.16 µM (active)
same,Potency,[4],12.6 µM (active)
COc1ccc2[nH]cc(CCNc3ncncc3-c3ccoc3)c2c1,Potency,[2],inactive
same,Potency,[4],14.1 µM (active)
same,Potency,[5],3.55 µM (active)
CN(C)c1ccc(-c2nccc(NCc3cccs3)n2)cc1,"activity change, negative = inhibition",[1],-18.4%
same,outcome,[6],inactive
same,Potency,[4],8.91 µM (active)
same,Potency,[7],5.62 µM (active)
Cc1cnc(CNc2ncnc3ccc(-c4ccccc4Cl)cc23)cn1,"activity change, negative = inhibition",[1],14.6%
same,outcome,[6],inactive
same,Potency,[7],14.1 µM (active)
same,Potency,[5],10 µM (active)
CC(C)=CCC[C@](C)(O[C@@H]1O[C@H](CO)[C@@H](O)[C@H](O)[C@H]1O)[C@H]1CC[C@]2(C)[C@@H]1[C@H](O)C[C@@H]1[C@@]3(C)CC[C@H](O)C(C)(C)[C@@H]3[C@@H](O[C@@H]3O[C@H](CO)[C@@H](O)[C@H](O)[C@H]3O[C@@H]3O[C@@H](C)[C@H](O)[C@@H](O)[C@H]3O)C[C@]12C,outcome,[9],inactive
same,Potency,[10],inactive
same,Potency,[11],inactive
COCCn1c(=O)c(-c2cc(F)cc(F)c2)nc2cnc(N3CCN(C)CC3)nc21,"activity change, negative = inhibition",[1],19.3%
same,Potency,[2],inactive
same,Potency,[12],3.16 µM (active)
same,Potency,[7],inactive
same,Potency,[5],inactive
COc1ccc2[nH]cc(CCNc3ncncc3-c3ccccc3C)c2c1,Potency,[2],inactive
same,outcome,[6],inactive
same,Potency,[8],0.0501 µM (active)
same,Potency,[7],28.2 µM (active)
COc1ccc(Oc2ncc3nc(-c4ccc(F)cc4)c(=O)n(CCC#N)c3n2)cc1,"activity change, negative = inhibition",[1],-16.1%
same,Potency,[2],inactive
same,Potency,[7],inactive
CC(C)[C@H](C)CC[C@@H](C)[C@H]1CC[C@H]2[C@@H]3CC=C4C[C@@H](O)CC[C@]4(C)[C@H]3CC[C@]12C,outcome,[9],inactive
same,Potency,[10],inactive
same,Potency,[11],inactive
same,outcome,[13],inactive
CC1(C)C2CCC1(C)C(O)C2 (stereo not given),outcome,[9],inactive
